Screening data: PubChem, National Center for Advancing Translational Sciences (NCATS)
Giardia kill: Small Molecules that selectively kill Giardia lamblia: qHTS | Giardia lamblia trophozoite viability | activity change, % at 7.66 µM, hits read low | 0.15% of 340,000 active | AID 540267, 2011; in the data active means activity change below about -80%; inconclusive means between about -30% and that limit;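 further: parasites exposed to compound for two days anaerobically before the ATP read; on the % scale 0 is the no-effect control and ±100 the full control effect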
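ATP-content bioluminescence gauges trophozoite survival. Cells (100/well) receive compound and incubate anaerobically for 48 hrs at 37 deg C; detection reagent follows for 15-30 min at room temperature.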
D3 ag: qHTS of D3 Dopamine Receptor Agonist: qHTS. D(3) dopamine receptor (Homo sapiens), P35462. D3R DiscoveRx beta-arrestin cells, luminescence, 90 min. max activation, %. AID 652048, 2013. 0.58% of 410,000 active; in the data active means max activation above about 30%; further: 0% is about no effect
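Cells at 1500/well, incubated overnight, then treated with pinned compounds (dopamine as control) for 90 min at 37 degrees C. DiscoveRx reagent added for 30 - 60 minutes at room temperature; luminescence read.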
D3 antag: qHTS of D3 Dopamine Receptor Antagonist: qHTS. D(3) dopamine receptor (Homo sapiens), P35462. D3R cells, DiscoveRx beta-arrestin luminescence, antagonist mode; active compounds read low. max response, negative = inhibition, %. 2.5% of 360,000 active; in the data active means max response below about -50%; inconclusive means no clear call, values can overlap the other calls; further: on the % scale 0 is the no-effect control and ±100 the full control effect
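Cells plated overnight at 1500 cells/well, then exposed to library compounds with dopamine controls for 90 minutes at 37 degrees C. DiscoveRx reagent added for 30–60 minutes at room temperature; luminescence read, quantitative HTS format.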
B2AR arrestin: qHTS assay of beta-arrestin-biased ligands of beta2-adrenergic receptor; Beta-2 adrenergic receptor (Homo sapiens), P07550; beta-arrestin recruitment to beta2AR, cell-based reporter; Potency, µM (doses to about 46.1 µM), for inactives: at the top dose activation, most hits filed as activators; 0.02% of 330,000 active; active means well fitted activation curve with a large enough effect; inconclusive means small, poorly fitted or top-dose-only effect;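 further: potency means the concentration at half of the fitted maximal effect; 0% = DMSO controls and full agonism = EC100 isoproterenol or metaproterenol; nearly all actives have a fitted effect of over 65% in size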
Target sequence (P07550 whole entry, looked up): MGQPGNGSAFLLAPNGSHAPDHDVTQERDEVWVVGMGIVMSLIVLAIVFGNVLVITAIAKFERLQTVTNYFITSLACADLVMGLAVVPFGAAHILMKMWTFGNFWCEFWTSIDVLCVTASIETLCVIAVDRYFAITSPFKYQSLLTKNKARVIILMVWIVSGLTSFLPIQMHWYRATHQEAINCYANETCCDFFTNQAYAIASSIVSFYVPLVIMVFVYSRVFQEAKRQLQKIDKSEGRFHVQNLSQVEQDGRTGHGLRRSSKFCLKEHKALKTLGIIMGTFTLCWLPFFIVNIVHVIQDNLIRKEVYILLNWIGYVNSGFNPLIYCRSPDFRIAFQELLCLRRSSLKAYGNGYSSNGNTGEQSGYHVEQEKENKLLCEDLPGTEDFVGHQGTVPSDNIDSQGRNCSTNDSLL
* = called active by the depositor; ? = inconclusive; / = no result shown; ! = a repeat was not active. A selection: hits, their analogues and other compounds. The true share with any hit is near 2.8%.

SMILES	Giardia kill	D3 ag	D3 antag	B2AR arrestin
CCOc1ccccc1OCCNC1CCCC1	4.3	-7.0	-106.1*	-1.3%
CCOC(=O)C1(C)CCCN1C(=O)c1snnc1C (stereo unspecified)	/	-5.1	-51.1*	/
O=C(CN1CCCC1)Nc1ccccc1Cl	-12.3	-0.4	?	0.3%
S=c1nn[nH]c2ccccc12	9.5	85.3*	-19.9	/
CC1=NN(c2ccc([N+](=O)[O-])cc2)C(=O)/C1=C\N(C)C	-5.5	-12.5	-57.4*	-0.7%
COc1ccc(C)cc1NC(=O)CN1CCN(c2ccccc2F)CC1	0.2	-9.2	-69.5*	-0.2%
N#C/C(=C\c1ccc(N2CCOCC2)o1)C(=O)NC1CCCCC1	-8.3	-0.9	-5.5	-1.1%
C=C1[C@H](CO)[C@@H](O)C[C@@H]1n1cnc2c(=O)[nH]c(N)nc21	/	-10.7	/	/
CC(C#Cc1ccc2c(c1)COc1c3ccccc3nn1-2)OC(C)(C)C (stereo unspecified)	-7.7	52.2*	82.2	0.5%
CCCCOc1ccc(S(=O)(=O)NC(=O)C2(C)CCN2C(=O)CCc2ccccc2)cc1 (stereo unspecified)	/	-2.5	-50.2*	/
Cc1cccc(NC(=O)Cn2ncc3c4ccccc4n(Cc4ccccc4)c3c2=O)c1C	/	8.1	/	/
O=C(COc1ccc2c3c(c(=O)oc2c1)CCC3)N[C@@H](Cc1ccccc1)C(=O)O	13.4	33.2*	11.6	0.0%
O=C(NCc1ccco1)c1ccc(CS(=O)c2ccccc2Cl)o1 (stereo unspecified)	/	1.5	5.0	/
COC(=O)C1CCN(Cc2nnc(-c3ccccc3)o2)CC1	-14.8	81.1*	19.4	-0.7%
CCC/C(=N\NC(=O)c1ccc(CSc2nncn2C)cc1)c1ccccc1	-4.5	3.4	0.0	-1.8%
COc1ccc(CCNC(=O)Cn2c(=O)nc(-c3ccccc3)c3cc(Cl)ccc32)cc1OC	/	-12.2	/	/
COc1ccc(CN2CCN(CCCc3ccccc3)CC2)c(OC)c1	/	/	/	0.3%
COc1cc(OC)cc(-c2nc3ccccc3c(=O)n2OC(=O)c2ccccc2C)c1	6.2	33.7*	81.4	0.2%
CCCN1CCC(N2CCN(c3cccc(C(F)(F)F)c3)CC2)CC1	-2.9	-27.0	?	0.0%
C#CCNC(=O)C1=C[C@@H](c2ccc(C(F)(F)F)cc2)C[C@@H](OCCCCO)O1	-6.0	-2.0	-51.6*	-0.3%
Cc1ccc2c(c1)-c1c(c(C(=O)N3CCN(c4cc(C)ccc4C)CC3)nn1C)CS2	/	2.0	/	/
C[C@]12CCC(=O)C=C1CC[C@@H]1[C@@H]2[C@@H](O)C[C@@]2(C)[C@H]1CC[C@]2(O)C(=O)COC(=O)CCC(=O)O	?	-91.9	-60.8*!	0.3%
CN(C)c1c([N+](=O)[O-])cc2[nH]c(=O)[nH]c2c1[N+](=O)[O-]	-23.5	-15.7	-69.3*	0.0%
CC1CCN(CCCn2c(=S)[nH]c3ccccc3c2=O)CC1	11.2	-16.5	-15.1	0.1%
O=C(Cc1ccc(F)cc1)Nc1cccc(-c2nc3cccnc3s2)c1	/	-7.2	/	/
SMILES	Giardia kill	D3 ag	D3 antag	B2AR arrestin
O=C(Cn1cnc2c(NCc3ccccc3)ncnc21)NCCCN1CCCC1=O	6.6	34.3*	23.7	0.1%
CCc1ccc(OCc2ccc(C(=O)NCc3ccccn3)o2)cc1	-4.5	-5.5	-70.3*	0.0%
CC[C@H](C)[C@H]1CNC(=O)C(=O)N1CC1CCN(CCc2ccc(Cl)c(Cl)c2)CC1	-11.8	-48.1	0.0	/
C1=CCC(CN2CCN(C3CCCCCC3)CC2)CC1 (stereo unspecified)	1.2	-17.5	?	0.4%
Cc1cc(-c2ccccc2)nc2[nH]n(-c3ccccc3)c(=O)c12	5.2	-7.0	-68.5*	0.3%
Oc1cc2c(cc1O)C(c1ccccc1)CNCC2 (stereo unspecified)	-3.0	3.1	12.1	/
Cc1ccc(S(=O)(=O)NC(=O)C2(C)CCN2C(=O)CCc2ccc(Cl)cc2Cl)cc1 (stereo unspecified)	/	-8.2	?	/
CCOC(=O)C1=CN(Cc2cccc(F)c2)S(=O)(=O)N(C)C1c1cccc(OC)c1 (stereo unspecified)	11.5	37.5*	28.8	-0.2%
CCOC(=O)c1cnc(Nc2nc3ccccc3o2)nc1CSC(=S)N(CC)CC	?	-7.7	-60.3*	?
O=S(=O)(CCNCc1ccccc1)NC1CCCCC1	17.0	-40.7	-50.1*	/
C=Cc1ccc(COc2ccc3oc(-c4ccccc4)c(C(=O)OCC)c3c2)cc1	/	-1.7	/	/
Cc1ccc(OCCCCN2CCc3ccccc3C2)cc1	7.6	-19.2	-100.0*	-0.3%
O=C(COc1ccccc1)NC1CCS(=O)(=O)C1 (stereo unspecified)	10.7	0.8	-5.1	0.2%
O=C1C(Cl)=C(Nc2ccc3cn[nH]c3c2)C(=O)c2ccccc21	-0.9	-10.9	-119.7*	0.6%
Cc1c(C)c2cc(Cl)c(OCC(=O)Nc3ccccn3)cc2oc1=O	/	1.8	-0.7	/
Cc1ccc(-c2[nH]ncc2CNC(C)c2ccccc2)cc1 (stereo unspecified)	14.2	/	/	/
CC(O)(c1cccc(F)c1)c1nc(-c2ccncc2)cs1 (stereo unspecified)	/	0.7	-24.5	/
COc1ccc2oc(=O)cc(CN3CCN(c4ccc(F)cc4)CC3)c2c1	/	-20.3	/	/
CC1CCN(Cc2cnc(Cl)s2)CC1	-6.2	4.3	-14.6	-0.3%
N#Cc1ccccc1OCCCNC1CCCC1	0.0	-4.5	-80.1*	0.1%
CCN[C@@H]1C[C@H](N)[C@@H](OC2OC(CN)=CCC2N)[C@H](O)[C@H]1O[C@H]1OC[C@](C)(O)[C@H](NC)[C@H]1O (stereo partly specified)	/	49.1*	/	/
Cc1cc(C(=O)COc2cccnc2[N+](=O)[O-])c(C)n1Cc1cccs1	-93.6*	0.0	13.9	0.4%
COc1ccc(-c2cc(C(F)(F)F)nc(SCCC(=O)Nc3cc(C)ccc3O)n2)cc1	/	37.5*	/	/
COc1ccc2[nH]c3c(c2c1)CCN1C(=O)C(CC(=O)NCCC2=CCCCC2)C[C@H](C(=O)N(C(C)C)C(C)C)[C@@]31C (stereo partly specified)	17.6	30.5*	-3.3	0.2%
CN(C(=O)CSc1cn(CC(=O)N2CCCC2)c2ccccc12)c1ccccc1	/	-0.4	/	/
SMILES	Giardia kill	D3 ag	D3 antag	B2AR arrestin
CCC(C(=O)Nc1cc(C)ccc1C)n1c(=O)c(C(F)(F)F)nc2ccccc21 (stereo unspecified)	/	7.1	/	/
Cn1c(=O)[nH]c(=O)c2c1nc(N1CCNCC1)n2Cc1cccc2ccccc12	0.0	-5.7	-79.7*	0.2%
COc1ccc(Cl)cc1N(CC(=O)N1CCN(Cc2ccccc2)CC1)S(C)(=O)=O	0.6	-8.5	-56.6*	-0.3%
CC(C)CNC(=O)C1(C)CCCN1C(=O)c1cncc(Br)c1 (stereo unspecified)	/	-3.1	-17.5	/
CC1CCC(NC(=O)CCC(=O)N2CC(C)Oc3ccccc32)CC1 (stereo unspecified)	15.8	-15.7	-91.7*	-0.5%
Cc1cc(N2C(=O)C(O)=C(C(=O)c3ccco3)C2c2cccnc2)no1 (stereo unspecified)	/	/	/	-0.4%
Cc1ccc(-n2c(-c3ccccc3)nsc2=NC#N)cc1	-6.3	/	/	/
